Usually AC50 stands for the concentration giving half of the maximal activity seen.

Records with an inconclusive call do not appear. Some compounds were tested as several samples or in several runs, with calls that do not always agree. Activity calls are given as the source filed them. Rule for the calls: active = hit-call score of the fitted dose curve at least 0.9, where 1 is the maximum; inconclusive = response in the unintended direction; inactive = score below 0.9.

The target in the assay is Cellular tumor antigen p53 (Homo sapiens) (UniProt P04637). The experiment in a line: TOX21_p53_BLA_p3_ratio: Tox21 HCT-116 p53 Agonism Beta-lactamase Assay, Ratio, Phase 3 (AID 2283596). An excerpt: TOX21_p53_BLA_p3 is a cell-based, single-readout assay that uses HCT116, a human intestinal cell line, […] in a 1536-well plate.TOX21_p53_BLA_p3_ratio is an assay readout measuring reporter gene via receptor activity and designed using inducible reporter (beta lactamase induction) detected with GAL4 b-lactamase reporter gene. The signal is derived from the ratio of cleaved (ch2) to uncleaved (ch1) reporter gene substrate used as the measure of target activity.Data from the assay component TOX21_p53_BLA_p3_ratio was analyzed into 1 assay endpoint. This assay endpoint, TOX21_p53_BLA_p3_ratio, was analyzed in the positive analysis fitting direction relative to DMSO as the negative control and baseline of activity. Using a type of inducible reporter, gain-of-signal activity can be used to understand changes in the reporter gene as they relate to the gene TP53. Furthermore, this assay endpoint can be referred to as a primary readout, because this assay has produced multiple assay endpoints where this ratio serves a reporter gene function to understand target activity. To generalize the intended target to other relatable targets, this assay endpoint is annotated to the DNA binding intended target family, where the subfamily is tumor suppressor.
Cellular tumor antigen p53 (Homo sapiens), sequence (P04637 whole entry, looked up, the tested form may be a part): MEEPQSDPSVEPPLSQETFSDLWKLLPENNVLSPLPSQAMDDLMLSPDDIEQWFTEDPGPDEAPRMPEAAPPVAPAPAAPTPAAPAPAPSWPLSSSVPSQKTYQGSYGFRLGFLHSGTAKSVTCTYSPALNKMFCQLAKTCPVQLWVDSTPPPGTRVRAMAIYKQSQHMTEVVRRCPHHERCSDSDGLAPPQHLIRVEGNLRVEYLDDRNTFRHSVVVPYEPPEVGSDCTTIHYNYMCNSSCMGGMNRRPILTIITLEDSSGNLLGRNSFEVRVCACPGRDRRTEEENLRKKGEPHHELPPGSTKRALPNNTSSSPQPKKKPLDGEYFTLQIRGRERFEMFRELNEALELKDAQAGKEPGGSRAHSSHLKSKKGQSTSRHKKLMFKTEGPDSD
Thawing Method: Place 14 mL of pre-warmed thaw medium into a 15 mL of conical tub. Remove the vial of cells to be thawed from liquid nitrogen and thaw rapidly by placing at 37C in a water bath with gentle agitation for 1-2 minutes. Decontaminate the vial by wiping with 70% ethanol before opening in a biological safety cabinet. Transfer the vial contents drop-wise into 14 mL of thaw medium in a sterile 15-mL conical tub. Centrifuge cells at 900 rpm for 4 minutes and resuspend in thaw medium. Transfer contents to the T75 tissue culture flask containing Thaw Medium and place flask in a humidified 37C/5% CO2 incubator. Switch to growth medium at first passage.Propagation Method: Aspirate medium, rinse once in DPBS, add 0.25% Trypsin/EDTA and swirl to coat the cell evenly. Add an equal volume of Growth Medium to inactivate Trypsin after 2-3 minutes incubation at 37C. Centrifuge cells at 900 rpm for 4 minutes and resuspend in growth medium. Cell should be passage or fed at least twice a week.Assay Protocol: Harvest cells from culture in growth medium and resuspend in assay medium. 2.2 Dispense 4000 cells/5 uL/well into 1536-well black/clear bottom plates using a Multidrop dispenser. After the cells were incubated at 37C for 5 hours, 23 nL of compounds dissolved in DMSO were transferred to the assay plate by a PinTool resulting in a 217-fold dilution. Incubate the plates for 16 hours at 37C, 5% CO2. Add 1 uL of 6X LiveBLAzer FRET B/G (CCF4-AM) Substrate Mixture to each well using a BioRAPTR dispenser and incubate the plates at room temperature for 2 hours. Measure fluorescence intensity at 460 and 530 nm emission and 405 nm excitation by an Envision detector. Data is expressed as the ratio of 460nm/530nm emissions. Add 4 uL of Cell-titer Glo to each well using BioRAPTR and incubate the plates at room temperature for 2 hours. Measure fluorescence intensity by a VewLux plate reader.
As for `CCC1(CC)C(=O)NC(=O)N(C)C1=O`, the result was inactive.
The same measure, in the same setting: then `ClC=C(Cl)Cl`, with “inactive”; and `C=CCC1([C@H](C)CCC)C(=O)NC(=O)NC1=O`, with “inactive”.
On to `Cn1c(CCCC(=O)O)nc2cc(N(CCCl)CCCl)ccc21`, for which the AC50 is 31.3 µM (active).
As for `Nc1ccccc1-c1ccccc1`, the result was inactive.
The same measure, in the same setting: as for `COC(C)(C)C`, the entry is “inactive”.
`CCCC[N+]1(C)[C@@H]2CC(OC(=O)[C@H](CO)c3ccccc3)C[C@H]1[C@@H]1O[C@@H]12` (stereo not given in full): the outcome was inactive.
On the same count and under the same terms, as for `F/C(COc1ccc2c(c1)[nH]c1ccccc12)=C1/CN2CCC1CC2`, the entry is “inactive”; as for `Nc1ccccc1C(=O)O`, “inactive”.
`CC(C)C(Nc1ccc(C(F)(F)F)cc1Cl)C(=O)OC(C#N)c1cccc(Oc2ccccc2)c1` (stereo not given): the AC50 was 87.3 µM (active).
Regarding `O=c1[nH]c2ccccc2n1CCCN1CCC(n2c(=O)[nH]c3cc(Cl)ccc32)CC1`, the result was inactive.
On the same count and under the same terms, as for `CN1CC[C@]23c4c5ccc(O)c4O[C@H]2[C@@H](O)CC[C@H]3[C@H]1C5`, the entry is “inactive”; as for `ClCOCCl`, “inactive”.
`CN1C[C@H](C(=O)N[C@]2(C)O[C@@]3(O)[C@@H]4CCCN4C(=O)[C@H](Cc4ccccc4)N3C2=O)C=C2c3cccc4[nH]cc(c34)C[C@H]21`: the outcome was inactive.
Still for that read-out and setting: as for `CCC(C)Cl` (stereo not given), the entry is “inactive”; as for `C=CC=O`, “inactive”.
On the same count and under the same terms, then `CCC/C=C/C=C/C(=O)O[C@H]1/C(=C/C(=O)OC)C[C@H]2C[C@H]([C@@H](C)O)OC(=O)C[C@H](O)C[C@@H]3C[C@H](OC(C)=O)C(C)(C)[C@](O)(C[C@@H]4C/C(=C/C(=O)OC)C[C@H](/C=C/C(C)(C)[C@]1(O)O2)O4)O3`, with “inactive”.
Same read-out and setting: then `CC(C)=CCN1CC[C@@]2(C)c3cc(O)ccc3C[C@@H]1[C@@H]2C`, with “inactive”.
As for `Oc1cccc[c]1[Hg][Cl]`, the concentration at half-maximal activity (AC50) is 18.6 µM (active).
`C1CS1`: the outcome was inactive.
On the same count and under the same terms, then `CC(C)(O)[C@@H]1[C@H]2OC(=O)[C@@H]1[C@]1(O)C[C@H]3O[C@]34C(=O)O[C@H]2[C@]14C` (tested in a mixture with another compound), with “inactive”.
For `CCCC(Cn1cncn1)c1ccc(Cl)cc1Cl` (stereo not given), the AC50 is 85.7 µM (active).
With `O=C1c2ccccc2C(=O)C1C(=O)C(c1ccccc1)c1ccccc1`, the outcome was inactive.
The same measure, in the same setting: then `CCOC(=O)CBr`, with “inactive”; and `O=[N+]([O-])c1ccccc1CCl`, with “inactive”; and `CC(C)(Cl)[N+](=O)[O-]`, with “inactive”.
On the same count and under the same terms, as for `C[C@H]1[C@@H]2Cc3ccc(O)cc3[C@@]1(C)CCN2C`, the entry is “inactive”; as for `c1ccc(CN2CCNCC2)cc1`, “inactive”.
Still for that read-out and setting: as for `COC(=O)C(C)N(C(=O)Cc1ccccc1)c1c(C)cccc1C` (stereo not given), the entry is “inactive”; as for `C(COCC1CO1)OCC1CO1` (stereo not given), “inactive”; as for `c1ccccc1`, “inactive”.
For the compound `O=C1C(Cl)=C(Cl)C(=O)C(Cl)=C1Cl`, the half-maximal activity concentration (AC50) was 4.93 µM (active) and the result was inactive.
With `c1ccc2c(c1)[nH]c1cnccc12`, the AC50 was 46.1 µM (active).
Turning to `N#CC(Cl)Cl`, the result was inactive.
Same read-out and setting: then `C[C@@H](Cc1ccccc1)NCCC(c1ccccc1)c1ccccc1`, with “inactive”; and `NC(=S)c1c(Cl)cccc1Cl`, with “inactive”; and `CCN(CC)C(=O)N[C@H]1C[C@@H]2c3cccc4[nH]cc(c34)C[C@H]2N(C)C1`, with “inactive”.
The same measure, in the same setting: as for `CNC(C)Cc1ccccc1` (stereo not given), the entry is “inactive”; as for `C[C@]12C=CC(=O)C=C1CC[C@@H]1[C@@H]2CC[C@@]2(C)[C@H]1CC[C@]2(C)O`, “inactive”.
